Data published in ChEMBL document CHEMBL2218924, “A broad activity screen in support of a chemogenomic map for kinase signalling research and drug discovery” (Biochem J, 2013).

Key:
[1] = target: T1, Serine/threonine-protein kinase 3 (Homo sapiens) (UniProt Q13188); details: at 1 µM
T1 sequence (whole entry): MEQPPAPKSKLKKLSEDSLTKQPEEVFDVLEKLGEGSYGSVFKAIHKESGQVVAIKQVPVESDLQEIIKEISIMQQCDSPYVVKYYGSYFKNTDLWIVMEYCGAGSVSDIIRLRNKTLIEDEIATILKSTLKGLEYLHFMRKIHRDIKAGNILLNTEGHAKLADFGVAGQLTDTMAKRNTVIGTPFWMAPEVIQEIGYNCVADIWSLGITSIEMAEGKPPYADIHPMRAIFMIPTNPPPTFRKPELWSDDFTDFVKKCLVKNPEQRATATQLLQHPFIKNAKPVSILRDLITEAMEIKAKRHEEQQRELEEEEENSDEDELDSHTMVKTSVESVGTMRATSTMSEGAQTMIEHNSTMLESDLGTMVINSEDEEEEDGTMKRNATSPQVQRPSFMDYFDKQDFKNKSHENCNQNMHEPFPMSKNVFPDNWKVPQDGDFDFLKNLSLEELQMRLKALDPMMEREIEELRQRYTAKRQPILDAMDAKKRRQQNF

[2] = target: T1, Serine/threonine-protein kinase 3 (Homo sapiens); details: at 10 µM
[3] = target: Serine/threonine-protein kinase 24 (Homo sapiens) (UniProt Q9Y6E0); details: at 1 µM
Serine/threonine-protein kinase 24 (Homo sapiens), sequence (Q9Y6E0 whole entry, looked up): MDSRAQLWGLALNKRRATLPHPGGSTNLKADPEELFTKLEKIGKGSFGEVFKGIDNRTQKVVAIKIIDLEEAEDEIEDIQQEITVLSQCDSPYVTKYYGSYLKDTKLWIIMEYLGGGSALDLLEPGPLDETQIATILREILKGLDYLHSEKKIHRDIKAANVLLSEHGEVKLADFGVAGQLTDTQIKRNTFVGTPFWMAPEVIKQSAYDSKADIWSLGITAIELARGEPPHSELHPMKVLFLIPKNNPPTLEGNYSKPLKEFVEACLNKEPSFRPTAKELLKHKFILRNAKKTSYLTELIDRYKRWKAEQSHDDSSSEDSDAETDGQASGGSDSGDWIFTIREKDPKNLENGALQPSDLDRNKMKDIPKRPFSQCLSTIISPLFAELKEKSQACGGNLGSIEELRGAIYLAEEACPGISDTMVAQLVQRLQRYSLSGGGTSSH

[4] = target: Serine/threonine-protein kinase 24 (Homo sapiens) (UniProt Q9Y6E0); details: at 10 µM
[5] = target: T2, Tyrosine-protein kinase Mer (Homo sapiens) (UniProt Q12866); details: at 1 µM
T2 sequence (whole entry): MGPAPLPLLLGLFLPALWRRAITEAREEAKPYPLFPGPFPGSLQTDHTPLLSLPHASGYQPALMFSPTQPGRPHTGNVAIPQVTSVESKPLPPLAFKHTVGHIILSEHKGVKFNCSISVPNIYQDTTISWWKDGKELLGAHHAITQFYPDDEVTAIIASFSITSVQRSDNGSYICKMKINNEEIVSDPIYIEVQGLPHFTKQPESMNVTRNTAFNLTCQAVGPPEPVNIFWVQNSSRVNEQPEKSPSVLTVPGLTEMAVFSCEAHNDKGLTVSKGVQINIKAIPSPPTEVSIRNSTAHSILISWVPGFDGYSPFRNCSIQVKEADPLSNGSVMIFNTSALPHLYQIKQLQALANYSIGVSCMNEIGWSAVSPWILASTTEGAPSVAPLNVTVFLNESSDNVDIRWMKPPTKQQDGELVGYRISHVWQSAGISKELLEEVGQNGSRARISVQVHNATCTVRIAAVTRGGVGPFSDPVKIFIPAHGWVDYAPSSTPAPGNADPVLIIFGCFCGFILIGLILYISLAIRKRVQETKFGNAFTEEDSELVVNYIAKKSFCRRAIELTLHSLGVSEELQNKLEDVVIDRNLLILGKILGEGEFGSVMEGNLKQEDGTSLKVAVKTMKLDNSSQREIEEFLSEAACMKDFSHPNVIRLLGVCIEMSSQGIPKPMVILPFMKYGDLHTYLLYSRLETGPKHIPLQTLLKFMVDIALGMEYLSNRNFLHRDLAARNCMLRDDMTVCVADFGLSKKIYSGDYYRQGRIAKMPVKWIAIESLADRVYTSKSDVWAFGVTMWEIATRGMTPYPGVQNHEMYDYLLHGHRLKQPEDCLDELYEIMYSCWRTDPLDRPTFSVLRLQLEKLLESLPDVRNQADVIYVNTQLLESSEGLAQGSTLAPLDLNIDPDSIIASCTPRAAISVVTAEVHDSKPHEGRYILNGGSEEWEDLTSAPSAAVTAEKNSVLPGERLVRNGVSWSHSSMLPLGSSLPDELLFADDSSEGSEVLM

[6] = target: T2, Tyrosine-protein kinase Mer (Homo sapiens); details: at 10 µM
[7] = target: Hepatocyte growth factor receptor (Homo sapiens) (UniProt P08581); details: at 1 µM
Hepatocyte growth factor receptor (Homo sapiens), sequence (P08581 whole entry): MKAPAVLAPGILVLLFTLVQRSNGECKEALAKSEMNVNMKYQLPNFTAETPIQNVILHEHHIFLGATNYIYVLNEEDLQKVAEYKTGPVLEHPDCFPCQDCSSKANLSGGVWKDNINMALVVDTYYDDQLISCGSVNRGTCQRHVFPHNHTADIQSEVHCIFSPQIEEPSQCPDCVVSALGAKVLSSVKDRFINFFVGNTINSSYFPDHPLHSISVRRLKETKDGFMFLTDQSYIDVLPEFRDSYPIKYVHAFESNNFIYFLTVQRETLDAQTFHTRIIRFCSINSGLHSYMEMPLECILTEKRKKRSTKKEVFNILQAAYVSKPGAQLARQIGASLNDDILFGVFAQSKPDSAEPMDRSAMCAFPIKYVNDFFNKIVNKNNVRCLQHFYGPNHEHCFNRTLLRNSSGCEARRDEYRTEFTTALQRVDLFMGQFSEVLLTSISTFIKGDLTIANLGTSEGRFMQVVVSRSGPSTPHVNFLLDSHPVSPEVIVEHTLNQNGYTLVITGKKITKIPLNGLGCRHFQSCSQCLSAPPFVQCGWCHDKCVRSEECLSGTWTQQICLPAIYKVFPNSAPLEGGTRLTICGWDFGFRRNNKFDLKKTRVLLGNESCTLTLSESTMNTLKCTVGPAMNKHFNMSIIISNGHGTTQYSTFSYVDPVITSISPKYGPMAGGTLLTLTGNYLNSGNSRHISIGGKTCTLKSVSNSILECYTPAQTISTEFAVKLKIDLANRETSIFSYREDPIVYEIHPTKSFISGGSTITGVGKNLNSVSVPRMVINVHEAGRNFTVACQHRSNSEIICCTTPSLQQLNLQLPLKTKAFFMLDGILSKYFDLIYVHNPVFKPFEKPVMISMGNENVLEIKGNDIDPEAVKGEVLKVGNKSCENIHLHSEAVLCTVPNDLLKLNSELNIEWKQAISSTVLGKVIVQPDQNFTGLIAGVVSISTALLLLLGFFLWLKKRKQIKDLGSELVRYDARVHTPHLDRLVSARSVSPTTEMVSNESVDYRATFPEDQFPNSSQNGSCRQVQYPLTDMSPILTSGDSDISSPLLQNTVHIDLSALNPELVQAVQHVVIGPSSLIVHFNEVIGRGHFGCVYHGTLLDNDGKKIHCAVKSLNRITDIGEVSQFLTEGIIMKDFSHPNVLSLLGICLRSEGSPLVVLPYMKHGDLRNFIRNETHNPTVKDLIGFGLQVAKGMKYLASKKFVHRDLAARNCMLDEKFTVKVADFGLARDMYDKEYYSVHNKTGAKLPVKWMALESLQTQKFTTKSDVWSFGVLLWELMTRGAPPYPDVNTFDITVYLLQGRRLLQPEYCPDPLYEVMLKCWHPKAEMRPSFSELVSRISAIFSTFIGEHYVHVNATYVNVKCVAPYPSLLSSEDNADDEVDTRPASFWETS

[8] = target: Hepatocyte growth factor receptor (Homo sapiens) (UniProt P08581); details: at 10 µM
[9] = target: MAP kinase-interacting serine/threonine-protein kinase 2 (Homo sapiens) (UniProt Q9HBH9); details: at 1 µM
MAP kinase-interacting serine/threonine-protein kinase 2 (Homo sapiens), sequence (Q9HBH9 whole entry, looked up): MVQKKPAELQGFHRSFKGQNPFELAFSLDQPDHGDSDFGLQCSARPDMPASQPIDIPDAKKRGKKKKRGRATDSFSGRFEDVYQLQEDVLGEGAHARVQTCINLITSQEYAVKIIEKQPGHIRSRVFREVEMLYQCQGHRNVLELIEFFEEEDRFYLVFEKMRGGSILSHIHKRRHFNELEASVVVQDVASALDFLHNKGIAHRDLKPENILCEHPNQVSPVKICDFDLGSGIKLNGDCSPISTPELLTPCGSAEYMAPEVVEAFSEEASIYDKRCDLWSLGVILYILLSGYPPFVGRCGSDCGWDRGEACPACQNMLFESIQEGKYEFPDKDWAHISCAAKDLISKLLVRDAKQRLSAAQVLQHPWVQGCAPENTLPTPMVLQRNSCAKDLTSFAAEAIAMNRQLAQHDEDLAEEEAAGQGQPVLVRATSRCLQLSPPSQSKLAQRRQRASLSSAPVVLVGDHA

[10] = target: MAP kinase-interacting serine/threonine-protein kinase 2 (Homo sapiens) (UniProt Q9HBH9); details: at 10 µM
[11] = target: T3, Muscle, skeletal receptor tyrosine-protein kinase (Homo sapiens) (UniProt O15146); details: at 1 µM
T3 sequence (whole entry): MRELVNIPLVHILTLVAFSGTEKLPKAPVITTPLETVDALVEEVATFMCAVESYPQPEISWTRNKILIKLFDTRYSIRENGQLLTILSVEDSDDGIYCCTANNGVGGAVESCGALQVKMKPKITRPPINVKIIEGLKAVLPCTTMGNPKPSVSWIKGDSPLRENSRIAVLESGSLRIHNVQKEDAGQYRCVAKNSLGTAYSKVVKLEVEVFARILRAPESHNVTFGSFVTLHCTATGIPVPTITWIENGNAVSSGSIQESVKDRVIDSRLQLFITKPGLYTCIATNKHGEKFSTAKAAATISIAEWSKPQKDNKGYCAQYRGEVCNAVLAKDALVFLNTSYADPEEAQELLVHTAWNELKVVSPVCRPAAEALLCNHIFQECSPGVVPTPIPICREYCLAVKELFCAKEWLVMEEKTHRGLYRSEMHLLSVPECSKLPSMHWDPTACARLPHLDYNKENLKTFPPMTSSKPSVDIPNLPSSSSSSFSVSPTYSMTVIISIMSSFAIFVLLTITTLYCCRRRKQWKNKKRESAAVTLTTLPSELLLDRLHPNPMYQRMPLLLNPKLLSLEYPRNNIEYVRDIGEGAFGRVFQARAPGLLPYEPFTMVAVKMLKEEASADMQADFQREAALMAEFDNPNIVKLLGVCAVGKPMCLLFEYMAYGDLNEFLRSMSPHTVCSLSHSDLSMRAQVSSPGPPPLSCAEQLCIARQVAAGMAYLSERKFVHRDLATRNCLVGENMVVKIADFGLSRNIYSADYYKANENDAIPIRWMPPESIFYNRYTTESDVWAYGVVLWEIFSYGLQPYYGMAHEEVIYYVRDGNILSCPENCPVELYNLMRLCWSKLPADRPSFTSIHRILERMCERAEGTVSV

[12] = target: T3, Muscle, skeletal receptor tyrosine-protein kinase (Homo sapiens); details: at 10 µM
[13] = target: T4, Serine/threonine-protein kinase Nek11 (Homo sapiens) (UniProt Q8NG66); details: at 1 µM
T4 sequence (whole entry): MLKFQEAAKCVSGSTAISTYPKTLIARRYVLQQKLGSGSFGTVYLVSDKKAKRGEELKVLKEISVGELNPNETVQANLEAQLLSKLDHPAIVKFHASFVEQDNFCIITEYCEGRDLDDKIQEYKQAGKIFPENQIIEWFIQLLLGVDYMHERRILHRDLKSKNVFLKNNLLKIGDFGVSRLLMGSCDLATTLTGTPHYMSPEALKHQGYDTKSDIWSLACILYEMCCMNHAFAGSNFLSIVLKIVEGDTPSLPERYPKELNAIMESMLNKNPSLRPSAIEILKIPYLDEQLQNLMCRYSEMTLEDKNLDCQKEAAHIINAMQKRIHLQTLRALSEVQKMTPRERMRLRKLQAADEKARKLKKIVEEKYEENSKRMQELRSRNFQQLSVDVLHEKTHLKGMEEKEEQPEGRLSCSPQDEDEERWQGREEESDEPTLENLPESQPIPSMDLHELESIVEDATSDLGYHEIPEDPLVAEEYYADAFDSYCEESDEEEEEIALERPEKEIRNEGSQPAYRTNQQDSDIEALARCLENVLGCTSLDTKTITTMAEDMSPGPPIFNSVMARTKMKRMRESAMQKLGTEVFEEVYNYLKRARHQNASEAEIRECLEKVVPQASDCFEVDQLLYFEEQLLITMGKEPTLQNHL

[14] = target: T4, Serine/threonine-protein kinase Nek11 (Homo sapiens); details: at 10 µM
[15] = target: T5, Serine/threonine-protein kinase Nek2 (Homo sapiens) (UniProt P51955); details: at 1 µM
T5 sequence (whole entry): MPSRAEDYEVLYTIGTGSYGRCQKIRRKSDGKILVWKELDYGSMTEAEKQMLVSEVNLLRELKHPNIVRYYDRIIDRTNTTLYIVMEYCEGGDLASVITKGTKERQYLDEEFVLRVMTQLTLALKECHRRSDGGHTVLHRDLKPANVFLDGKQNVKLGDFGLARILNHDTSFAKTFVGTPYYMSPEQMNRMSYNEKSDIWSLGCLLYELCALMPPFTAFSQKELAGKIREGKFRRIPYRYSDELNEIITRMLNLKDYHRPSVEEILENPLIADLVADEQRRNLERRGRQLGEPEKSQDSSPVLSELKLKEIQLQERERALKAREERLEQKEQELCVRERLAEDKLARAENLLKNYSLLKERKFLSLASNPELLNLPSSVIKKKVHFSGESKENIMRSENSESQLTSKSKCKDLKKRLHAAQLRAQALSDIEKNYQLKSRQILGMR

[16] = target: T5, Serine/threonine-protein kinase Nek2 (Homo sapiens); details: at 10 µM
[17] = target: T6, Serine/threonine-protein kinase Nek3 (Homo sapiens) (UniProt P51956); details: at 1 µM
T6 sequence (whole entry): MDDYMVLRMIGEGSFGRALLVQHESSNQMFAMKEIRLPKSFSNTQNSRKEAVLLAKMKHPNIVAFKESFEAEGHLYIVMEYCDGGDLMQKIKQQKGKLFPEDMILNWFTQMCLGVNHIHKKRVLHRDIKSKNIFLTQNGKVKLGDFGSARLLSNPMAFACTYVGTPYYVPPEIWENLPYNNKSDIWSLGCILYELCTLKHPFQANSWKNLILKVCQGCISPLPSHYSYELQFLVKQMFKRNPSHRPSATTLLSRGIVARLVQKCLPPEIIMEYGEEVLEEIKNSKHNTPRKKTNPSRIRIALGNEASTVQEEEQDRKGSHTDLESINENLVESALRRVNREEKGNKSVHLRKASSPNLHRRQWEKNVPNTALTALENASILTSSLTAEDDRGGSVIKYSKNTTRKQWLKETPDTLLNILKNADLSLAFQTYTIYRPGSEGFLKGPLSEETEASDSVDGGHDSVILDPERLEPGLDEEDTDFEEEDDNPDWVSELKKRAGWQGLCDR

[18] = target: T6, Serine/threonine-protein kinase Nek3 (Homo sapiens); details: at 10 µM
[19] = target: Serine/threonine-protein kinase tousled-like 2 (Homo sapiens) (UniProt Q86UE8); details: at 1 µM
Serine/threonine-protein kinase tousled-like 2 (Homo sapiens), sequence (Q86UE8 whole entry, looked up): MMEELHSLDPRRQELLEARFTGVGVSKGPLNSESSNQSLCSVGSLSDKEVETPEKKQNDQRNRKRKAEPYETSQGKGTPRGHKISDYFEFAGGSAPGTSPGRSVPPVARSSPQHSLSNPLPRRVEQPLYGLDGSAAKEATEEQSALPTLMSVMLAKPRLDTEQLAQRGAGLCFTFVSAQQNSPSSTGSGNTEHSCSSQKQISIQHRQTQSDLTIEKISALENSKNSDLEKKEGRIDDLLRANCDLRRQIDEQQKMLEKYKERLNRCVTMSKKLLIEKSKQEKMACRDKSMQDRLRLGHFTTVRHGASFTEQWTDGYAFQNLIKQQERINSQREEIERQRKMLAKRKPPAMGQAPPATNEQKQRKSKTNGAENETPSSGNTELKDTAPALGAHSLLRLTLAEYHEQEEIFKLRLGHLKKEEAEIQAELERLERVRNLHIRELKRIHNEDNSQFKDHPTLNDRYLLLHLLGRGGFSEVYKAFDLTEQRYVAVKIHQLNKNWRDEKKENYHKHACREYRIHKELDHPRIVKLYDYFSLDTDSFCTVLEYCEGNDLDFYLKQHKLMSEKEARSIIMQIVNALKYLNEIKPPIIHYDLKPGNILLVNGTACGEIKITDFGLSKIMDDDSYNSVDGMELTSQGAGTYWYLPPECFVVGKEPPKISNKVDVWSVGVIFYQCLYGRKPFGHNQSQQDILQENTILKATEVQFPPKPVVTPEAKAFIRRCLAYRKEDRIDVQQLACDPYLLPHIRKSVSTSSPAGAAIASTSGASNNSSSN

[20] = target: Serine/threonine-protein kinase tousled-like 2 (Homo sapiens) (UniProt Q86UE8); details: at 10 µM

SMILES | residual activity [1] [%] | residual activity [2] [%] | residual activity [3] [%] | residual activity [4] [%] | residual activity [5] [%] | residual activity [6] [%] | residual activity [7] [%] | residual activity [8] [%] | residual activity [9] [%] | residual activity [10] [%] | residual activity [11] [%] | residual activity [12] [%] | residual activity [13] [%] | residual activity [14] [%] | residual activity [15] [%] | residual activity [16] [%] | residual activity [17] [%] | residual activity [18] [%] | residual activity [19] [%] | residual activity [20] [%]
O=C(Nc1cccc(Nc2nccc(Nc3cccc(C(F)(F)F)c3)n2)c1)C1CC1 | 89 | 60 | 72 | 65 | 72 | 70 | 79 | 55 | 70 | 77 | 88 | 3 | 90 | 80 | 94 | 101 | 88 | 33 | 109 | 93
N#C/C(=C(\N)Sc1ccc(N)cc1)c1ccccc1C(F)(F)F | 76 | 80 | 70 | 62 | 94 | 94 | 98 | 90 | 102 | 106 | 86 | 84 | 64 | 68 | 93 | 91 | 75 | 103 | 98 | 93
O=C1c2ccccc2-[n+]2ccc3c([nH]c4ccccc43)c21 | 101 | 100 | 71 | 70 | 95 | 97 | 112 | 86 | 55 | 42 | 85 | 88 | 48 | 44 | 90 | 87 | 88 | 90 | 80 | 83
O=C1NC(=O)/C(=C\c2ccc3nccnc3c2)S1 | 96 | 100 | 57 | 55 | 111 | 60 | 98 | 94 | 76 | 28 | 90 | 75 | 43 | 35 | 88 | 86 | 109 | 81 | 103 | 91
O=C1NC(=O)c2c1c1c3ccccc3[nH]c1c1[nH]c3cc(Br)ccc3c21 | 89 | 62 | 92 | 80 | 87 | 68 | 120 | 116 | 48 | 41 | 104 | 90 | 62 | 73 | 91 | 88 | 85 | 92 | 85 | 86
Cc1nc(-c2ccccc2)c(-c2ccncc2)o1 | 102 | 96 | 101 | 100 | 99 | 88 | 128 | 94 | 106 | 77 | 113 | 94 | 81 | 85 | 103 | 102 | 102 | 114 | 106 | 103
CCN(CC)CCCCN1c2ccccc2Oc2ccc(Cl)cc21 | 118 | 112 | 85 | 99 | 110 | 62 | 128 | 108 | 107 | 84 | 129 | 97 | 80 | 113 | 85 | 112 | 110 | 111 | 111 | 91
